Entries with a potency or affinity are not part of this list.
test system: Staphylococcus aureus; details: Concentration 32 ug.mL-1; ASSAY_TEST Inhibition of Bacterial Growth; detection method Absorption (OD600); MEDIA CAMHB; plate type 384well; NBS; CORNING #3640; time 18 hr

| Structure (SMILES) | Inhibition [%] |
| --- | --- |
| CCOC(=O)C1=C(OC)OC(=O)CC1c1ccccc1 (stereo unspecified) | 39.56 |
| CN1CC=C(c2cccn2C)CC1.Cl | 10.31 |
| NNCCCc1c[nH]c2ccccc12.O=C(O)/C=C/C(=O)O | 18.22 |
| CCOC(=O)c1cn(Cc2ccccc2)c2ccccc12 | 3.83 |
| CCOc1nc2nc(C)c(C(=O)O)cc2c(-c2ccccc2)c1C#N | 17.86 |
| CCOC(=O)C1=C(C)OC(=O)CC1c1ccccc1 (stereo unspecified) | 23.21 |
| CCOC(=O)c1cc2cc(OC(=O)NC3CCN(Cc4ccccc4)CC3)ccc2[nH]1 | 20.68 |
| C#CCN(C)Cc1cc2cc(OCc3ccc(OC(=O)N(C)C)c4ncccc34)ccc2n1C | 7.52 |
| Nc1c2c(nc3c1C(c1ccccc1)CC(=O)N3)CCCC2 (stereo unspecified) | 28.94 |
| N#CCC(=O)c1ccccc1 | 30.68 |
| COc1ccc2c(c1)cc(C[N+](C)(C)C)n2C.[I-] | 13.5 |
| NNC(=O)c1cccnc1 [NICOTINIC ACID HYDRAZIDE] | 11.6 |
| C#CCN(C)Cc1cc2cc(OCCCC3CCN(Cc4ccc(OC(=O)N(C)C)c5ncccc45)CC3)ccc2n1C | 11.25 |
| C#CCN1CCc2nc3nc(OC)c(C#N)cc3c(N)c2C1 | 26.45 |
| Cc1ccc(C=C(C#N)C#N)cc1 | 8.41 |
| [N-]=[N+]=NCC(=O)c1ccc(Br)cc1 | 26.38 |
| O=C(N1[C@H]2CC[C@@H]1C(c1nnn[nH]1)C2)C(F)(F)F (stereo partly specified) | 26.59 |
| C#CCN(C)Cc1cc2cc(OC(=O)N(C)C)ccc2n1C | -2.15 |
| N#Cc1cc(C#N)c(N2C3CCC2CC3)nc1N | -1.36 |

| Structure (SMILES) | Inhibition [%] |
| --- | --- |
| N#CC(C#N)=Cc1ccc(Cl)cc1 | 7.12 |
| COc1cc(C2C(C#N)=C(N)Oc3c2ccc2ccccc32)cc(OC)c1OC (stereo unspecified) | 6.42 |
| COc1ccc(C=C(C#N)C#N)cc1OC | 14.77 |
| Cl.ClCCN1CCCC1 | 22.74 |
| CNCc1cn(C)c2ccc(OC)cc12.Cl | 14.24 |
| CC1CC(=O)Nc2nc3c(c(N)c21)CCCC3 (stereo unspecified) | 27.94 |
| C#CCN1CCc2nc3ncccc3c(N)c2C1.Cl | 20.08 |
| OCC(Cc1cnc[nH]1)NCc1ccccc1 (stereo unspecified) | 6.92 |
| Cc1ccc(S(=O)(=O)N2[C@H]3CC[C@@H]2CC3)cc1 | 28.46 |
| Cc1nc(N)c(C#N)cc1C(=O)O | 4.41 |
| O=C(CBr)NCc1ccccc1 | 46.96 |
| CCOC(=O)C1=C(C)NC(=O)CC1c1ccccc1 (stereo unspecified) | 39.69 |
| C#CCN1CCc2nc3nc(Cl)c(C#N)cc3c(N)c2C1 | 26.25 |
| CN(C)C(=O)Oc1ccc(CCl)c2cccnc12 | 22.39 |
| Cc1ccccc1C=C(C#N)C#N | 3.49 |
| NNC(=O)c1cn(Cc2ccccc2)c2ccccc12 | 1.65 |
| Nc1c2c(nc3ccccc13)CCN(Cc1ccccc1)C2 | 9.97 |
| CN1CC=C(c2cccn2C)CC1 | 10.32 |
| Cl.ClCCN1CCCCC1 | 28.78 |

test system: Escherichia coli; details: Concentration 32 ug.mL-1; ASSAY_TEST Inhibition of Bacterial Growth; detection method Absorption (OD600); MEDIA CAMHB; plate type 384well; NBS; CORNING #3640; time 18 hr

| Structure (SMILES) | Inhibition [%] |
| --- | --- |
| CCOC(=O)C1=C(OC)OC(=O)CC1c1ccccc1 (stereo unspecified) | -6.33 |
| CN1CC=C(c2cccn2C)CC1.Cl | 19.65 |
| NNCCCc1c[nH]c2ccccc12.O=C(O)/C=C/C(=O)O | 27.72 |
| CCOC(=O)c1cn(Cc2ccccc2)c2ccccc12 | -2.16 |
| CCOc1nc2nc(C)c(C(=O)O)cc2c(-c2ccccc2)c1C#N | -10.47 |
| CCOC(=O)C1=C(C)OC(=O)CC1c1ccccc1 (stereo unspecified) | -9.36 |
| CCOC(=O)c1cc2cc(OC(=O)NC3CCN(Cc4ccccc4)CC3)ccc2[nH]1 | -6.09 |
| C#CCN(C)Cc1cc2cc(OCc3ccc(OC(=O)N(C)C)c4ncccc34)ccc2n1C | -14.26 |
| Nc1c2c(nc3c1C(c1ccccc1)CC(=O)N3)CCCC2 (stereo unspecified) | 0.15 |
| N#CCC(=O)c1ccccc1 | 18.52 |
| COc1ccc2c(c1)cc(C[N+](C)(C)C)n2C.[I-] | 12.23 |
| NNC(=O)c1cccnc1 [NICOTINIC ACID HYDRAZIDE] | 15.76 |
| C#CCN(C)Cc1cc2cc(OCCCC3CCN(Cc4ccc(OC(=O)N(C)C)c5ncccc45)CC3)ccc2n1C | -10.82 |
| C#CCN1CCc2nc3nc(OC)c(C#N)cc3c(N)c2C1 | -2.8 |
| Cc1ccc(C=C(C#N)C#N)cc1 | 8.38 |
| [N-]=[N+]=NCC(=O)c1ccc(Br)cc1 | 9.41 |
| O=C(N1[C@H]2CC[C@@H]1C(c1nnn[nH]1)C2)C(F)(F)F (stereo partly specified) | -6.69 |
| C#CCN(C)Cc1cc2cc(OC(=O)N(C)C)ccc2n1C | -5.14 |
| N#Cc1cc(C#N)c(N2C3CCC2CC3)nc1N | 10.18 |

| Structure (SMILES) | Inhibition [%] |
| --- | --- |
| N#CC(C#N)=Cc1ccc(Cl)cc1 | 5.89 |
| COc1cc(C2C(C#N)=C(N)Oc3c2ccc2ccccc32)cc(OC)c1OC (stereo unspecified) | 8.07 |
| COc1ccc(C=C(C#N)C#N)cc1OC | 13.47 |
| Cl.ClCCN1CCCC1 | 7.3 |
| CNCc1cn(C)c2ccc(OC)cc12.Cl | 17.26 |
| CC1CC(=O)Nc2nc3c(c(N)c21)CCCC3 (stereo unspecified) | -10.32 |
| C#CCN1CCc2nc3ncccc3c(N)c2C1.Cl | -15.24 |
| OCC(Cc1cnc[nH]1)NCc1ccccc1 (stereo unspecified) | 2.95 |
| Cc1ccc(S(=O)(=O)N2[C@H]3CC[C@@H]2CC3)cc1 | -2.06 |
| Cc1nc(N)c(C#N)cc1C(=O)O | -9.15 |
| O=C(CBr)NCc1ccccc1 | 14.62 |
| CCOC(=O)C1=C(C)NC(=O)CC1c1ccccc1 (stereo unspecified) | -3.27 |
| C#CCN1CCc2nc3nc(Cl)c(C#N)cc3c(N)c2C1 | -10.74 |
| CN(C)C(=O)Oc1ccc(CCl)c2cccnc12 | -10.05 |
| Cc1ccccc1C=C(C#N)C#N | 0.38 |
| NNC(=O)c1cn(Cc2ccccc2)c2ccccc12 | 1.53 |
| Nc1c2c(nc3ccccc13)CCN(Cc1ccccc1)C2 | 1.56 |
| CN1CC=C(c2cccn2C)CC1 | 19 |
| Cl.ClCCN1CCCCC1 | 20.05 |
